PubChem BioAssay (EPA / NIEHS)
Several values for one entry are separate records, joined by “and”; a condition that tells them apart may be missing. Equal values may be shown once. The source holds several records for some structures; these can differ, active in one and inactive in another. Activity calls are given as the source filed them. Rule for the calls: active = hit-call score of the fitted dose curve at least 0.9, where 1 is the maximum; inactive = score below 0.9.

Tests used:
[1] = read-out: Vascular cell adhesion molecule 1 (VCAM1), VCAM1 (gene 7412); test: BSK_hDFCGF_VCAM1: BioMAP Diversity Plus: hDFCGF Assay for Vascular cell adhesion molecule 1 (VCAM1) Biomarker Activity (AID 2283065); settings: primary human foreskin fibroblasts; actives raise or lower the signal;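 for AC50: VCAM-1 protein level quantified by ELISA after 24 h chemical exposure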
How it was run: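 Human foreskin fibroblast primary cells, chemical exposure 24 h; VCAM-1 by ELISA; bidirectional fit, DMSO = negative control/baseline.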

[2] = read-out: Plasminogen activator inhibitor-1 (PAI1), SERPINE1 (gene 5054); test: BSK_hDFCGF_PAI1: BioMAP Diversity Plus: hDFCGF Assay for Plasminogen activator inhibitor-1 (PAI1) Biomarker Activity (AID 2283066); settings: primary human foreskin fibroblasts; actives raise or lower the signal
How it was run: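 PAI-1 levels in human dermal foreskin fibroblasts were quantified by ELISA 24 h after dosing, with gain or loss analysed against DMSO. Overt cytotoxicity was checked by sulforhodamine B total-protein staining in parallel cultures.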

[3] = read-out: Intercellular Adhesion Molecule 1 (ICAM1), ICAM1 (gene 3383); test: BSK_KF3CT_ICAM1: BioMAP Diversity Plus: KF3CT Assay for Intercellular Adhesion Molecule 1 (ICAM1) Biomarker Activity (AID 2283067); settings: primary human keratinocytes with fibroblasts; actives raise or lower the signal
How it was run: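 ICAM-1 levels are measured by ELISA 24 h after dosing a primary human co-culture of keratinocytes and foreskin fibroblasts. Activity in either direction is fitted relative to DMSO vehicle.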

[4] = read-out: Interferon-gamma inducible Protein 10 (IP10), CXCL10 (gene 3627); test: BSK_KF3CT_IP10: BioMAP Diversity Plus: KF3CT Assay for Interferon-gamma inducible Protein 10 (IP10) Biomarker Activity (AID 2283068); settings: primary human keratinocytes with fibroblasts; actives raise or lower the signal
How it was run: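 ELISA read-out of IP-10 after 24 h chemical dosing of human skin primary co-culture (keratinocytes, foreskin fibroblasts). Gain or loss of signal relative to DMSO, bidirectional curve fit.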

[5] = BSK_KF3CT_SRB: Viability Assessment in the BioMAP Diversity Plus: KF3CT Assay (AID 2283069); settings: primary human keratinocytes with fibroblasts;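 note: read 24 h after compound addition; fitted for both signal gain and loss against DMSO baseline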
How it was run: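 Overt cytotoxicity is assessed as total protein by sulforhodamine B staining in parallel human skin co-cultures at 24 h after dosing. DMSO serves as negative control and baseline.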

[6] = read-out: Interleukin-1 alpha (IL1a), IL1A (gene 3552); test: BSK_KF3CT_IL1a: BioMAP Diversity Plus: KF3CT Assay for Interleukin-1 alpha (IL1a) Biomarker Activity (AID 2283070); settings: primary human keratinocytes with fibroblasts; actives raise or lower the signal
How it was run: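 Readout is IL-1a level by ELISA, compared bidirectionally with DMSO as baseline. Cells: human keratinocytes co-cultured with foreskin fibroblasts, harvested 24 h post-dose.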

[7] = read-out: TIMP metallopeptidase inhibitor 2 (TIMP2), TIMP2 (gene 7077); test: BSK_KF3CT_TIMP2: BioMAP Diversity Plus: KF3CT Assay for TIMP metallopeptidase inhibitor 2 (TIMP2) Biomarker Activity (AID 2283071); settings: primary human keratinocytes with fibroblasts; actives raise or lower the signal
How it was run: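 TIMP-2 measured by ELISA at 24 h in human keratinocyte/fibroblast primary co-cultures exposed to chemicals. Both increases and decreases were fitted against DMSO. Parallel cultures were stained with SRB for total protein as an overt-cytotoxicity check.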

[8] = read-out: Transforming growth factor beta 1 (TGFb1), TGFB1 (gene 7040); test: BSK_KF3CT_TGFb1: BioMAP Diversity Plus: KF3CT Assay for Transforming growth factor beta 1 (TGFb1) Biomarker Activity (AID 2283072); settings: primary human keratinocytes with fibroblasts; actives raise or lower the signal
How it was run: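 ELISA quantifies TGF-b1 at 24 h post-dose in a primary human skin co-culture of keratinocytes and fibroblasts, with gain or loss judged against DMSO. Parallel SRB total-protein staining flags overt cytotoxicity.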

[9] = read-out: C-C motif chemokine 2 (Homo sapiens) (UniProt P13500); test: BSK_KF3CT_MCP1: BioMAP Diversity Plus: KF3CT Assay for Monocyte Chemoattractant Protein 1 (MCP1/CCL2) Biomarker Activity (AID 2283073); settings: primary human keratinocytes with fibroblasts; actives raise or lower the signal
How it was run: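 ELISA readout of MCP-1 after 24 h chemical dosing of a human skin primary co-culture of keratinocytes and foreskin fibroblasts. Activity was fitted in both directions against DMSO.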

[10] = read-out: Matrix Metallopeptidase 9 (MMP9), MMP9 (gene 4318); test: BSK_KF3CT_MMP9: BioMAP Diversity Plus: KF3CT Assay for Matrix Metallopeptidase 9 (MMP9) Biomarker Activity (AID 2283074); settings: primary human keratinocytes with fibroblasts; actives raise or lower the signal;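 for AC50: MMP9 protein level quantified by ELISA in the co-culture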
How it was run: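 Values come from bidirectional fitting relative to DMSO of MMP-9 levels, which were measured by ELISA. Measurements were taken 24 h after chemical dosing of a keratinocyte and foreskin fibroblast co-culture.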

Measured: AC50

CCOC(=O)c1ccc(C2CCC(NC[C@H](O)COc3ccc(O)c(NS(C)(=O)=O)c3)CC2)cc1 (some centres not stated)
active: [1] 8.27 µM | [2] 8.8 µM | [8] 18.7 µM | [10] 27.2 µM
inactive: all other assays above

CN(C)c1ccc(Cc2ccc(N(C)C)cc2)cc1
not listed: [7]
inactive: all other assays above

CCc1cc(SCc2sc(-c3ccc(C(F)(F)F)cc3)nc2CN2CCN(c3ccc(OC)cc3)CC2)ccc1OCC(=O)O
active: [1] 3.57 µM | [2] 3.17 µM | [3] 7.27 µM | [4] 3.58 µM | [5] 3.42 µM | [6] 7.25 µM | [8] 4.39 µM | [9] 4.26 µM | [10] 4.08 µM

O=C1OC(=O)C2C3C=CC(C3)C12 (configuration not stated)
not listed: [7]
inactive: all other assays above

CC(C)CCCCCCCOC(=O)CCCCC(=O)OCCCCCCCC(C)C
not listed: [5]
inactive: all other assays above

COC(=O)c1c(Cl)c(Cl)c(C(=O)OC)c(Cl)c1Cl
inactive: all assays above

CN(C)c1ccc(N=NS(=O)(=O)O)cc1
active: [1] 3.79 µM
inactive: all other assays above

Fc1ccccc1[C@@H](F)COC1CCC(Nc2ncnc3[nH]ncc23)CC1 (some centres not stated)
not listed: [7]
inactive: all other assays above

CC(C)(O)c1coc(S(=O)(=O)NC(=O)Nc2c3c(cc4c2CCC4)CCC3)c1
not listed: [7]
inactive: all other assays above

Cn1c(=O)cc(Oc2ccc(F)cc2F)c2cnc(NCC(C)(C)O)nc21
active: [1] 0.92 µM
not listed: [7]
inactive: all other assays above

Nc1nc2ncc(CNc3ccc(C(=O)N[C@@H](CCC(=O)O)C(=O)O)cc3)nc2c(=O)[nH]1
inactive: all assays above

CCCCCCCCCCCCCCCO
not listed: [7]
inactive: all other assays above

C[C@](N)(Cc1ccc(O)c(O)c1)C(=O)O
active: [1] 20 µM
not listed: [7]
inactive: all other assays above

C1N2CN3CN1CN(C2)C3
inactive: all assays above

COC(=O)c1ccccc1O
not listed: [5]
inactive: all other assays above

O=C(CCCCCCCCc1cccnc1)N1CCC(C=C(c2ccccc2)c2ccccc2)CC1
active: [1] 8.47 µM | [2] 5.88 µM | [3] 16.6 µM | [4] 15.5 µM | [5] 14.7 µM | [6] 16.9 µM | [7] 10.8 µM | [8] 10.1 µM | [9] 16.9 µM | [10] 7.47 µM

COc1ccc2sc(C(=O)Nc3nnn[nH]3)c(OC(C)C)c2c1
active: [1] 12.2 µM | [2] 6.57 µM | [3] 24 µM | [4] 25.4 µM | [5] 26.1 µM | [6] 19.9 µM | [8] 19.9 µM | [9] 16.7 µM | [10] 27 µM

COC(=O)CC(=O)OC
inactive: all assays above

CC1=CC(=O)CC(C)(C)C1
inactive: all assays above

O=C(O)c1cc(N=Nc2ccc(S(=O)(=O)Nc3ccccn3)cc2)ccc1O
not listed: [7]
inactive: all other assays above

CC(C)CCCCCCOC(=O)c1ccc(C(=O)OCCCCCCC(C)C)c(C(=O)OCCCCCCC(C)C)c1
inactive: all assays above

CC(O)CN(CCN(CC(C)O)CC(C)O)CC(C)O (configuration not stated)
inactive: all assays above

CCOc1cccc(-n2cc(C(=O)N3CCN(c4cc(C(=O)O)c5ccccc5c4)CC3)nc2-c2ccc(C)cc2)c1
active: [1] 12.9 µM | [2] 6.1 µM | [3] 30.5 µM | [4] 29.2 µM | [5] 21.3 µM | [6] 30.1 µM | [7] 14.7 µM | [8] 14.4 µM | [9] 19.2 µM | [10] 19.7 µM

CCCCC(CC)COC(=O)CCCCCCCCC(=O)OCC(CC)CCCC (configuration not stated)
active: [9] 3.97 µM
not listed: [7]
inactive: all other assays above

O=C(O)c1cccc(N(Cc2cccnc2)c2ccc(OC(F)F)c(OC(F)F)c2)c1
active: [1] 1.27 µM | [2] 1.26 µM
inactive: all other assays above

CC(C)CC(C)(O)C#CC(C)(O)CC(C)C (configuration not stated)
not listed: [9]
inactive: all other assays above

COc1ccc(-n2nc(C(F)F)cc2-c2ccc(S(C)=O)cc2)cc1 (configuration not stated)
inactive: all assays above

Cn1cnc([N+](=O)[O-])c1Sc1ncnc2nc[nH]c12
active: [1] 12.6 µM and 16 µM | [2] 11.7 µM
inactive: [1] | [2] | [3] | [4] | [6] | [7] | [8] | [9] | [10]

CC(C)=CCC/C(C)=C\CO
not listed: [7] | [8]
inactive: all other assays above

COCCOCCOCCOC
not listed: [5] | [7]
inactive: all other assays above

CCOC(=O)COc1ccc2c(c1)CC(NCC(O)c1cccc(Cl)c1)CC2 (configuration not stated)
active: [1] 21.9 µM | [2] 31.7 µM
not listed: [5]
inactive: all other assays above

O=c1[nH]c2ccc(S(=O)CCN3CCC(Cc4ccc(F)cc4)CC3)cc2o1 (configuration not stated)
not listed: [5] | [7]
inactive: all other assays above

CC[C@H]1OC(=O)[C@H](C)[C@@H](O[C@H]2C[C@@](C)(OC)[C@@H](O)[C@H](C)O2)[C@H](C)[C@@H](O[C@@H]2O[C@H](C)C[C@H](N(C)C)[C@H]2O)[C@](C)(O)C[C@@H](C)C(=O)[C@H](C)[C@@H](O)[C@]1(C)O
not listed: [5] | [7]
inactive: all other assays above

C=CC(=C)CCC=C(C)C
not listed: [5]
inactive: all other assays above

O=C(O)CCN(C1(C(=O)NO)CCCC1)S(=O)(=O)c1ccc(Oc2ccc(F)cc2)cc1
not listed: [4]
inactive: all other assays above

CCCCCCCCO
not listed: [4]
inactive: all other assays above

Cc1ccc(C)c(O)c1
not listed: [5] | [7]
inactive: all other assays above

CC(C)=CCCC(C)CCO (configuration not stated)
not listed: [5]
inactive: all other assays above

CCNc1ccccc1
not listed: [5] | [7]
inactive: all other assays above

COCCOc1cc2cc(C(=O)NC3CCN(C(C)C)CC3)n(CC(=O)Nc3ccc(Cl)cn3)c2cn1
not listed: [5] | [7]
inactive: all other assays above

O=C(O)CC(O)C(=O)O (configuration not stated)
not listed: [4]
inactive: all other assays above
